An excerpt weighted towards active compounds, which were near 3.8% of everything screened.
HT1080 IDH1KD tx: qHTS for induction of synthetic lethality in tumor cells producing 2HG: qHTS for the HT-1080-IDH1KD cell line. AID 686971, 2013. Potency, µM (titrated, usually from 46.1 µM), without a hit: at the top dose activity, negative = toxicity, usual class: cytotoxic. HT-1080 IDH1 knockdown viability, ATP luminescence, 48 h. hit rate 2% among 360,000;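 note: 0% = DMSO wells and -100% = cell-free medium wells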
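After a 2 h attachment period, IDH1KD HT-1080 cells took pin-transferred compound for 48 h at 37 °C; ATP-based luminescence after 10 min room-temperature reagent incubation reported viability.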
HepG2 viability: qHTS for Inhibitors of TGF-b: Cytotox Counterscreen; HepG2 CAGA-GFP viability, ATP luminescence, 18 h; Potency, µM (highest dose often 46.1 µM), without a hit: at the highest dose activity change, negative = cytotoxicity, most hits filed as cytotoxic; AID 588856, 2011; hit rate 0.76% among 410,000
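HepG2 CAGA-GFP cells (1000/well, DMEM with 1% FBS) received compound, then TGF-beta at 500 pg/mL final, and were incubated 18 hours at 37 degrees C. Viability was read by CellTiter-Glo luminescence. Media-only wells were set as complete cell-killing and DMSO as no toxicity.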
ATXN viability: Viability Counterscreen for Primary qHTS for Inhibitors of ATXN expression; S2 cells (HEK-293 line with an ATXN2-luciferase reporter) viability, CellTiter-Fluor protease fluorescence, 24 h; Potency, µM (series often up to 56.7 µM), actives largely listed as cytotoxic; hit rate 0.49% among 400,000; note: nearly all actives have a fitted effect of over 40% in size
TGFb inhibitor: qHTS for Inhibitors of TGF-b | HepG2 CAGA-GFP TGF-b/SMAD3 reporter, GFP fluorescence, 18 h; TGF-beta stimulated, 500 pg/mL final | Potency, µM (series often up to 46.1 µM), inactives show at the highest dose activity, negative = inhibition, most hits filed as inhibitors | hit rate 1.2% among 410,000 | AID 588855, 2011; note: % is set by controls: 0 for no effect and ±100 for the full control effect; nearly all actives have a fitted effect of over 65% in size
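Using HEPG2 CAGA-GFP reporter cells at 1000 cells/well, we pinned test compounds, stimulated with recombinant TGF-beta (500 pg/mL final) and measured total well GFP after 18 h.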
HT1080NT lethal: qHTS for induction of synthetic lethality in tumor cells producing 2HG: qHTS for the HT-1080-NT fibrosarcoma cell line; HT-1080-NT fibrosarcoma viability, CellTiter-Glo ATP luminescence, 48 h; Potency, µM (titrated, usually from 46.1 µM), for the others: at the top dose activity, negative = less viability, hits mostly cytotoxic; hit rate 1.6% among 360,000;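 note: NT is the 2HG producing partner of a matched IDH1 knockdown line; 0% = DMSO-treated cells and -100% = media-only wells without cells; nearly all actives have a fitted effect of over 55% in size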
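Toxicity toward the 2HG-producing NT line was scored as %Activity, normalised to DMSO and no-cell wells, from CellTiter-Glo luminescence after 48 hours' treatment.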
ATXN2 expr inh: Primary qHTS for Inhibitors of ATXN expression. HEK-293 ATXN2-luciferase reporter, luminescence, 24 h. Potency, µM (top dose mostly 57 µM), for the others: at the top dose activity change, negative = inhibition, usual class: inhibitors. hit rate 0.72% among 360,000; note: % is set by controls: 0 for no effect and ±100 for the full control effect; nearly all actives have a fitted effect of over 55% in size
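ATXN2-luciferase reporter cells (luciferase flanked by upstream and downstream ATXN2 gene portions) were treated 24 h at 37 °C with compounds at up to 57 uM. SteadyGlo luminescence gave expression; GF-AFC fluorescence gave viability.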
* = called active by the depositor; ! = a repeat was not active. Calls come from the whole dose curve; as a rule, active = well fitted curve in the direction sought with a large enough effect; inconclusive = small, poorly fitted or top-dose-only effect, or another doubt; inactive = no such curve, though single readings can be large; an effect the other way counts as inactive or inconclusive. Potency is the fitted concentration of half-maximal effect.

How did CCOC(=O)C1=CN(Cc2ccco2)S(=O)(=O)NC1c1ccc(F)c(Cl)c1 (stereo not drawn) do in these assays?
HT1080 IDH1KD tx: -1%; HepG2 viability: -5%; ATXN viability: inactive; TGFb inhibitor: -19%; HT1080NT lethal: -4%; ATXN2 expr inh: -4%

How did O=C(O)c1cccc(N/N=C(\N=Nc2ccccc2)c2ccccc2)c1 do in these assays?
HT1080 IDH1KD tx: inconclusive; HepG2 viability: -25%; ATXN viability: inconclusive; TGFb inhibitor: -14%; HT1080NT lethal: inconclusive; ATXN2 expr inh: inconclusive

What do the screens show for `Cc1ccc2cc(C#N)c(NCCNC(=S)NCCCN(C)C)nc2c1C`?
HT1080 IDH1KD tx: inconclusive; HepG2 viability: -11%; ATXN viability: inconclusive; TGFb inhibitor: -23%; HT1080NT lethal: 21µM*

Results for C/C(=N\Nc1cc(-c2ccccc2)nc(-c2ccc(Br)cc2)n1)c1cccc(N)c1 ?
HT1080 IDH1KD tx: 18µM*; HepG2 viability: -33%; ATXN viability: inactive; TGFb inhibitor: inconclusive; HT1080NT lethal: 11µM*; ATXN2 expr inh: 6%

Results for Cc1ccc(C(=O)/C=C/c2ccc(Br)cc2)o1 ?
HT1080 IDH1KD tx: -9%; HepG2 viability: -27%; ATXN viability: inactive; TGFb inhibitor: 0%; HT1080NT lethal: -22%; ATXN2 expr inh: -21%

What do the screens show for `CC[C@H](C)[C@@H](CNC)NC[C@@H](Cc1ccc(O)cc1)NCC(C)(C)C`?
HT1080 IDH1KD tx: 2%; HepG2 viability: -3%; ATXN viability: inactive; TGFb inhibitor: 3%; HT1080NT lethal: -10%; ATXN2 expr inh: -7%

Results for Cc1cccc(C)c1NC(=O)c1nc(S(=O)(=O)Cc2ccccc2F)ncc1Cl ?
HepG2 viability: -100%; TGFb inhibitor: inconclusive

What do the screens show for `COc1cccc(/C=C2/Sc3ccc(C(=O)NCCN4CCCC4)cc3NC2=O)c1`?
HT1080 IDH1KD tx: -9%; HepG2 viability: 14µM*; ATXN viability: inconclusive; TGFb inhibitor: inconclusive; HT1080NT lethal: -12%

Results for C[C@H]1CN([C@@H](C)CO)S(=O)(=O)c2ccc(Br)cc2O[C@@H]1CN(C)Cc1cccc(F)c1 ?
HT1080 IDH1KD tx: -23%; HepG2 viability: 13µM*; TGFb inhibitor: 18µM*; HT1080NT lethal: inconclusive; ATXN2 expr inh: -75%

What do the screens show for `Cc1ccc(NC(=O)C(Cc2ccccc2)NS(=O)(=O)c2ccc3c(c2)c(=O)n(C)c(=O)n3C)cc1` (stereo not drawn)?
HepG2 viability: -9%; ATXN viability: inactive; TGFb inhibitor: inconclusive; ATXN2 expr inh: -20%

Results for O=C(Cc1ccccc1)NCC(=O)OCC(=O)c1ccc2ccccc2c1 ?
HepG2 viability: -18%; TGFb inhibitor: -1%

How did Cc1nc2c(=O)n(C)c(=O)n(C)c2nc1Cl do in these assays?
HT1080 IDH1KD tx: 5.8µM*; HepG2 viability: 11µM*; ATXN viability: 30µM*; TGFb inhibitor: 7.1µM*; HT1080NT lethal: 9.2µM*; ATXN2 expr inh: inconclusive

What do the screens show for `CCCN(C(=O)CCl)C1=CCCCC1`?
HT1080 IDH1KD tx: inconclusive; HepG2 viability: -18%; TGFb inhibitor: -1%; HT1080NT lethal: 10µM*; ATXN2 expr inh: 8.4µM*

Results for COc1ccc(S(=O)(=O)NCc2ccccn2)cc1Br ?
HT1080 IDH1KD tx: 8%; HepG2 viability: -5%; ATXN viability: inactive; TGFb inhibitor: 12%; HT1080NT lethal: 5%; ATXN2 expr inh: 5%

Results for CCc1nc2cc(C(=O)N(C)C3CCOC3)cc(NC(=O)c3ccccc3OC)c2n1C (stereo not drawn) ?
ATXN viability: inactive

How did CCn1c2ccccc2c2cc([N+](=O)[O-])ccc21 do in these assays?
HT1080 IDH1KD tx: -15%; HepG2 viability: -7%; ATXN viability: inactive; TGFb inhibitor: 14%; HT1080NT lethal: 1%; ATXN2 expr inh: -7%

What do the screens show for `COc1cccc(CNC(=O)CCc2c(C)c3ccc(O)c(C)c3oc2=O)c1`?
HepG2 viability: -24%; TGFb inhibitor: inconclusive

How did CCN1CCN(c2ccc(S(=O)(=O)N3CCCCC3)cc2NC(=O)/C=C/c2ccc([N+](=O)[O-])cc2)CC1 do in these assays?
HT1080 IDH1KD tx: 16µM*; HepG2 viability: -47%; ATXN viability: inconclusive; TGFb inhibitor: -27%; HT1080NT lethal: inconclusive; ATXN2 expr inh: 32µM*

What do the screens show for `Cc1ccc(C2(CCNC(C)c3cccs3)CCOC(C(C)C)C2)cc1` (stereo not drawn)?
HT1080 IDH1KD tx: inconclusive; HepG2 viability: -22%; ATXN viability: inactive; TGFb inhibitor: inconclusive; HT1080NT lethal: 16µM*; ATXN2 expr inh: -12%

How did COc1ccc(C2NC(C(=O)O)Cc3c2[nH]c2ccccc32)cc1CN1CCN(c2ccc(F)cc2)CC1 (stereo not drawn) do in these assays?
HT1080 IDH1KD tx: 0%; HepG2 viability: -5%; ATXN viability: inactive; TGFb inhibitor: -14%; HT1080NT lethal: -5%; ATXN2 expr inh: -24%

Results for O=C(Cn1cnc2onc(-c3ccc(F)cc3)c2c1=O)N1CCN(c2ccc(F)cc2)CC1 ?
HepG2 viability: -25%; ATXN viability: inactive; TGFb inhibitor: -29%; ATXN2 expr inh: inconclusive

What do the screens show for `C#CCN(Cc1nc(N2CCOCC2)c2ccc(Cl)cc2n1)Cc1ccco1`?
ATXN viability: inactive

Results for O=C1C(Cl)=C(NCCc2ccccc2)C(=O)c2ccccc21 ?
HT1080 IDH1KD tx: inconclusive; HepG2 viability: -41%; ATXN viability: inactive; TGFb inhibitor: inconclusive; HT1080NT lethal: 9.2µM*; ATXN2 expr inh: 32µM*

What do the screens show for `Cc1ccc(NC(=O)c2ccc(F)c(S(=O)(=O)NCCc3ccccc3)c2)cc1F`?
HepG2 viability: 10µM*; TGFb inhibitor: 11µM*

How did Cc1cc2c(cc(C(=O)OCC(=O)NCc3cccs3)n2C(C)C)o1 do in these assays?
HT1080 IDH1KD tx: inconclusive; HepG2 viability: -13%; ATXN viability: inactive; TGFb inhibitor: inconclusive; HT1080NT lethal: 1µM*; ATXN2 expr inh: -14%

Screening data deposited in PubChem by National Center for Advancing Translational Sciences (NCATS).
